# Counter-ions that a name gives are not always drawn.
# How the values were obtained:
# Conditions in all cases: incubation time: 27 h, anaerobic, 37 °C;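 for the amine columns active = adjusted P below 0.05 in both replicates with a change the same way and a mean fold change under 0.8 or over 1.25; inactive = the rest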
# [1] = test system: Clostridium sporogenes DSM 1664; assay: growth (OD595) fold change vs plate DMSO controls (fold change (ratio)); higher = more growth
# Summary of the method: (§1)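 To obtain OD, 595 nm absorbance readings were blank-subtracted, corrected for compound background using 20 µM compound solutions in water, and multiplied by a calibration factor of 5. They came from 96-well mGAM cultures grown anaerobically for 27 h at 37 °C and shaken before reading. Growth is the fold change relative to the median of plate DMSO controls. Two biological replicates were averaged, and fold changes above 1.5 were set to NA.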
# [2] = test system: Escherichia coli IAI1; assay: as above
# Summary of the method: as §1
# [3] = test system: Klebsiella aerogenes DSM 30053; assay: as above
# Summary of the method: as §1
# [4] = test system: Ruminococcus gnavus DSM 108212; assay: as above
# Summary of the method: as §1
# [5] = test system: Klebsiella aerogenes DSM 30053; assay: fold change of Histamine concentration vs plate DMSO controls (fold change (ratio)); higher = more amine produced, active = hit call of the paper (significant change in both replicates, either direction)
# Summary of the method: (§2)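 Extracts of whole anaerobic mGAM cultures were analysed for amines by LC–triple-quadrupole MS with dynamic MRM and external calibration curves, with drift corrected within batch. Four gut strains were grown at 37 °C for 27 h in 80 µL wells with compounds at 20 µM final, sweeteners at 50 µM final. Each value expresses fold change over plate DMSO controls. The average of 2 biological replicates is shown.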
# [6] = test system: Clostridium sporogenes DSM 1664; assay: fold change of Tryptamine concentration vs plate DMSO controls (fold change (ratio)); higher = more amine produced, active = hit call of the paper (significant change in both replicates, either direction)
# Summary of the method: as §2
# [7] = test system: Ruminococcus gnavus DSM 108212; assay: as above
# Summary of the method: as §2
# [8] = test system: Escherichia coli IAI1; assay: fold change of Putrescine concentration vs plate DMSO controls (fold change (ratio)); higher = more amine produced, active = hit call of the paper (significant change in both replicates, either direction)
# Summary of the method: as §2
# [9] = test system: Klebsiella aerogenes DSM 30053; assay: as above
# Summary of the method: as §2
# [10] = test system: Escherichia coli IAI1; assay: fold change of Cadaverine concentration vs plate DMSO controls (fold change (ratio)); higher = more amine produced, active = hit call of the paper (significant change in both replicates, either direction)
# Summary of the method: as §2
# [11] = test system: Klebsiella aerogenes DSM 30053; assay: as above
# Summary of the method: as §2
# [12] = test system: Ruminococcus gnavus DSM 108212; assay: fold change of 2-Phenylethylamine concentration vs plate DMSO controls (fold change (ratio)); higher = more amine produced, active = hit call of the paper (significant change in both replicates, either direction)
# Summary of the method: as §2
Compound,growth [1],growth [2],growth [3],growth [4],fold change of Histamine concentration [5],fold change of Tryptamine concentration [6],fold change of Tryptamine concentration [7],fold change of Putrescine concentration [8],fold change of Putrescine concentration [9],fold change of Cadaverine concentration [10],fold change of Cadaverine concentration [11],fold change of 2-Phenylethylamine concentration [12]
CCN(CC)C(=O)C1(c2ccccc2)CC1CN (stereo not drawn) [Milnacipran hydrochloride] (20 µM),1,1.02,1.03,1.16,0.968 (inactive),1.11 (inactive),1.09 (inactive),0.94 (inactive),0.958 (inactive),0.895 (inactive),1.04 (inactive),1.12 (inactive)
CC[N+](C)(C)Cc1ccccc1Br [Bretylium tosylate] (20 µM),1.03,1.02,1.06,0.996,0.853 (inactive),0.973 (inactive),1.03 (inactive),1 (inactive),0.998 (inactive),0.937 (inactive),1.02 (inactive),1.05 (inactive)
CCCCC(=O)N(Cc1ccc(-c2ccccc2-c2nnn[nH]2)cc1)[C@H](C(=O)O)C(C)C [Valsartan] (20 µM),1.14,1.19,1.08,1.06,0.913 (inactive),1.05 (inactive),1.07 (inactive),1.17 (inactive),0.951 (inactive),0.941 (inactive),1.05 (inactive),1.12 (inactive)
CC[C@@H]1C(=O)OC[C@@H]1Cc1cncn1C [Pilocarpine nitrate] (20 µM),1.03,1,0.987,0.556,0.95 (inactive),0.955 (inactive),1.01 (inactive),1.02 (inactive),1.01 (inactive),1.04 (inactive),0.993 (inactive),0.965 (inactive)
Oc1c(I)cc(Cl)c2cccnc12 [Clioquinol] (20 µM),0.876,0.817,0.978,0.671,1.03 (inactive),0.976 (inactive),0.628 (active),0.906 (inactive),1.01 (inactive),1.09 (inactive),0.991 (inactive),0.809 (inactive)
CC(=O)O[C@]1(C(C)=O)CC[C@H]2[C@@H]3C=C(C)C4=CC(=O)CC[C@@H]4[C@H]3CC[C@@]21C [Nomegestrol acetate] (20 µM),1.01,1.05,1.05,1.25,0.943 (inactive),1.01 (inactive),1.03 (inactive),1.03 (inactive),1 (inactive),0.946 (inactive),1.03 (inactive),1.02 (inactive)
Cc1cc2c(cc1S(N)(=O)=O)S(=O)(=O)CCC2 [Meticrane] (20 µM),0.974,1.03,1.02,1.24,1.05 (inactive),1.01 (inactive),0.986 (inactive),0.983 (inactive),1.01 (inactive),1.02 (inactive),0.986 (inactive),1 (inactive)
CCc1ccc(CCOc2ccc(CC3SC(=O)NC3=O)cc2)nc1 (stereo not drawn) [Pioglitazone] (20 µM),1.3,0.963,0.988,0.816,1 (inactive),0.918 (inactive),0.977 (inactive),1.02 (inactive),1.01 (inactive),0.968 (inactive),0.998 (inactive),0.904 (inactive)
CCc1ccc(C(=O)C(C)CN2CCCCC2)cc1 (stereo not drawn) [Eperisone Hydrochloride] (20 µM),1.04,0.959,0.959,0.991,0.995 (inactive),1.04 (inactive),0.954 (inactive),0.986 (inactive),0.98 (inactive),0.992 (inactive),0.991 (inactive),1.02 (inactive)
NC(=O)c1ncn([C@@H]2O[C@H](CO)[C@@H](O)[C@H]2O)n1 [Ribavirin] (20 µM),1.13,0.988,0.979,0.942,0.947 (inactive),1.01 (inactive),0.994 (inactive),0.781 (inactive),0.973 (inactive),1.09 (inactive),1.01 (inactive),0.967 (inactive)
CCCNCC(O)COc1ccccc1C(=O)CCc1ccccc1 (stereo not drawn) [Propafenone hydrochloride] (20 µM),1.01,0.96,1.12,0.759,0.848 (inactive),1.01 (inactive),1.03 (inactive),0.987 (inactive),0.99 (inactive),1.05 (inactive),1.02 (inactive),1.06 (inactive)
CO/N=C(\C(=O)N[C@@H]1C(=O)N2C(C(=O)[O-])=C(C[n+]3cccc4c3CCC4)CS[C@H]12)c1csc(N)n1 [Cefpirome sulfate] (20 µM),0.00168,0.00447,0.0713,0.108,0.122 (active),0.0112 (active),0.0828 (active),0.213 (active),0.347 (active),0.645 (inactive),1.09 (inactive),0.0627 (active)
CC[N+]1(CC)CCC(=C(c2ccccc2)c2ccccc2)C1C (stereo not drawn) [Prifinium Bromide] (20 µM),1.1,1.08,1.04,0.925,0.982 (inactive),1.02 (inactive),0.907 (inactive),1.07 (inactive),1 (inactive),0.989 (inactive),1.01 (inactive),0.85 (inactive)
NCc1ccc(S(N)(=O)=O)cc1 [Mafenide hydrochloride] (20 µM),1.13,1,1.04,0.971,1.08 (inactive),0.888 (inactive),0.773 (inactive),1 (inactive),1.02 (inactive),1.04 (inactive),0.987 (inactive),0.755 (inactive)
CC1(C)O[C@@H]2[C@@H](CO[C@@]3(COS(N)(=O)=O)OC(C)(C)O[C@@H]23)O1 [Topiramate] (20 µM),0.915,0.972,0.997,1.06,1 (inactive),0.998 (inactive),0.947 (inactive),1.01 (inactive),0.98 (inactive),1.01 (inactive),0.989 (inactive),0.951 (inactive)
CS(=O)(=O)c1ccc([C@@H](O)[C@@H](CF)NC(=O)C(Cl)Cl)cc1 [Florfenicol] (20 µM),0,0.0375,0.0697,0.306,0.0871 (active),0.0346 (active),0.122 (active),0.217 (active),0.459 (inactive),0.177 (active),0.508 (inactive),0.143 (active)
C[C@@H]1[C@H](O)[C@@H](C)/C=C/C=C/C=C/C=C/C=C/C=C/C=C/[C@H](O[C@@H]2O[C@H](C)[C@@H](O)[C@H](N)[C@@H]2O)C[C@@H]2O[C@](O)(C[C@@H](O)C[C@@H](O)[C@H](O)CC[C@@H](O)C[C@@H](O)CC(=O)O[C@H]1C)C[C@H](O)[C@H]2C(=O)O [Amphotericin B] (20 µM),0.881,1.01,0.982,0.469,1.01 (inactive),0.985 (inactive),1.09 (inactive),1.23 (inactive),0.957 (inactive),1.09 (inactive),1.14 (inactive),1.25 (inactive)
CCOC(=O)O[C@]1(C(=O)OCCl)CC[C@H]2[C@@H]3CCC4=CC(=O)C=C[C@]4(C)[C@H]3[C@@H](O)C[C@@]21C [Loteprednol etabonate] (20 µM),1.29,1.26,1.08,1.08,0.899 (inactive),1.03 (inactive),1.01 (inactive),1.25 (inactive),1 (inactive),0.955 (inactive),1.01 (inactive),1.02 (inactive)
CCCCC(O)c1ccccc1 (stereo not drawn) [Fenipentol] (20 µM),0.995,1.05,1.03,0.948,0.969 (inactive),0.989 (inactive),1.01 (inactive),1.01 (inactive),0.987 (inactive),1.03 (inactive),1.01 (inactive),1.04 (inactive)
O=C(O)Cc1ccccc1Oc1ccc(Cl)cc1Cl [Fenclofenac] (20 µM),0.896,1.02,0.998,1,1.01 (inactive),0.984 (inactive),1.02 (inactive),1.02 (inactive),1.01 (inactive),0.999 (inactive),1.01 (inactive),1.07 (inactive)
Clc1ccc(CSC(Cn2ccnc2)c2ccc(Cl)cc2Cl)cc1 (stereo not drawn) [Sulconazole nitrate] (20 µM),0.862,1.05,0.995,0.423,0.872 (inactive),1 (inactive),0.434 (active),0.922 (inactive),0.96 (inactive),0.499 (inactive),1.01 (inactive),0.667 (active)
CCNC(=O)CCC/C=C\C[C@@H]1[C@@H](/C=C/[C@@H](O)CCc2ccccc2)[C@H](O)C[C@@H]1O [Bimatoprost] (20 µM),1.07,1.06,1.02,1,1.05 (inactive),1.02 (inactive),0.954 (inactive),1.02 (inactive),1.03 (inactive),1.04 (inactive),0.997 (inactive),0.919 (inactive)
CO[C@H]1C[C@H](O[C@H]2[C@H](C)[C@@H](O[C@@H]3O[C@H](C)C[C@H](N(C)C)[C@H]3OC(C)=O)[C@@H](C)C[C@@]3(CO3)C(=O)[C@H](C)[C@@H](OC(C)=O)[C@@H](C)[C@@H](C)OC(=O)[C@@H]2C)O[C@@H](C)[C@@H]1OC(C)=O [Troleandomycin] (20 µM),0.0017,0.966,1.03,0.456,0.976 (inactive),0.0831 (active),0.676 (active),1.01 (inactive),0.987 (inactive),1 (inactive),1.01 (inactive),0.769 (active)
CN1CCC[C@@H]1Cc1c[nH]c2ccc(CCS(=O)(=O)c3ccccc3)cc12 [Eletriptan] (20 µM),0.866,1.04,0.965,0.979,1.05 (inactive),1.05 (inactive),1.02 (inactive),1.08 (inactive),0.973 (inactive),0.955 (inactive),0.994 (inactive),1.05 (inactive)

# — the supplement of paper PMC12494721
